# Test results as given in PubChem BioAssay (NCI).
# The panel holds about 79,000 compounds, 15% with a hit somewhere; the sample as a whole holds those more often. A number with no mark means an inactive call. The source made the active and inactive calls. No stated cut-off is given here; in the data, active means growth inhibition above about 70%; inactive means the rest. *1 amine or outer side, *2 acyl side, *3 side chain or, on linkers, in order; H or OH if unused. Where a SMILES comes first, the peptide text is derived from it. Bridges are numbered along the chain shown (N, C = ends). Roman numbers before positions name the chains, in order. [ ]: non-standard residue; d: D form. Actinocin(1to9) = Cc1c2oc3c(C)ccc(C(=O)[*:2])c3nc-2c(C(=O)[*:1])c(N)c1=O; NMeY = CN[CH](Cc1ccc(O)cc1)C(=O)O; Sar = CNCC(=O)O
# Experiments:
# [1] = NCI Yeast Anticancer Drug Screen. Data for the rad50 strain (AID 155);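 further: 0% = growth of vehicle-only cultures of the same strain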; conditions: S. cerevisiae rad50 strain growth inhibition; at 50.0 µM; hits give high values
# In short: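 Cells are treated with compound, grown, and their growth is then scored against vehicle-only cultures of the same repair-deficient yeast strain.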
# [2] = NCI Yeast Anticancer Drug Screen. Data for the mec2-1 strain (AID 157); conditions: S. cerevisiae mec2-1 strain, at 50.0 µM, hits give high values
# In short: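 Using mec2-1 yeast: add compound, measure growth, express inhibition versus vehicle-treated cultures.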
# [3] = NCI Yeast Anticancer Drug Screen. Data for the sgs1 mgt1 strain (AID 161);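 further: 0% = growth of cultures given vehicle only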; conditions: S. cerevisiae sgs1 mgt1 strain, at 50.0 µM, hits give high values
# In short: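 This yeast growth screen uses a strain with defined DNA-repair lesions; compound-treated growth is compared with vehicle-treated growth.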
# [4] = NCI Yeast Anticancer Drug Screen. Data for the cln2 rad14 strain (AID 165);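 further: 0% = growth equal to vehicle treated cultures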; conditions: S. cerevisiae cln2 rad14 strain, at 50.0 µM, hits give high values
# In short: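 Yeast strain cln2 rad14, bearing defects in cell cycle control and DNA repair, serves as the test system; values reflect growth inhibition compared with vehicle.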
# [5] = NCI Yeast Anticancer Drug Screen. Data for the bub3 strain (AID 167); conditions: S. cerevisiae bub3 mutant strain, at 50.0 µM, hits give high values
# In short: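 Part of a panel of yeast mutants defective in DNA damage repair or cell cycle regulation. Each strain is grown with compound, and inhibition is calculated relative to solvent-treated cultures.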
# [6] = NCI Yeast Anticancer Drug Screen. Data for the mlh1 rad18 strain (AID 175); conditions: S. cerevisiae mlh1 rad18 strain growth inhibition; at 50.0 µM; hits give high values
# In short: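 Steps: expose repair-defective yeast to compound; measure growth; express inhibition against vehicle-treated controls.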
Compound,growth inhibition [1],growth inhibition [2] [%],growth inhibition [3],growth inhibition [4],growth inhibition [5],growth inhibition [6]
CN(C(=O)C12C3C4C1C1C2C3C41C#N)C(C)(C)C (configuration not stated),20.6%,6.15,2.5%,11.2%,20.5%,19.6%
Cc1ccc(S(=O)(=O)Nc2cc3c(cc2NC(=O)C(F)(F)F)-c2ccccc2C3)cc1,52.8%,-9,38.8%,-7.4%,-1.25%,46%
O=C(/C=C/c1ccc(O)cc1)c1cc(O)cc(O)c1,16.9%,5.05,2%,-8.95%,-4.1%,13.8%
CC(Cc1ccccc1)NN (configuration not stated),14.8%,9.55,16.5%,5.65%,10.4%,9.4%
CCCCCCC(=O)N1SC(NC(=O)OC)=Nc2ccccc21,5.55%,7.3,27.6%,36.5%,69.7%,41%
Cc1cccc(C(=O)OC2CCCCC2)c1,1.85%,1.2,-3.1%,-30.4%,23.9%,0.5%
Clc1ccccc1N=NNc1ccccc1Cl,15.8%,-2.4,7.05%,-29.5%,6.35%,6.75%
CN1C(C)(C)CC(CN2c3ccccc3Sc3ccccc32)C1(C)C (configuration not stated),34.2%,6.8,37.9%,-19.3%,27.9%,45.2%
CSc1ccc2c(cc1=O)[C@@H](NC(=O)c1ccc([N+](=O)[O-])cc1)CCc1cc(O)c(O)c(O)c1-2,37.3%,33.5,39.2%,23.1%,43.8%,50%
O=NC1CC=CC1Cl (configuration not stated),18.6%,0.1,0.65%,9.5%,-8.1%,22.2%
Cc1cc(=O)n(-c2cncc(Br)c2)[nH]1,1.5%,2.05,1.5%,-17.5%,12.4%,7.75%
CCOC(=O)C[n+]1cccc(Br)c1,-2.6%,6.45,-6.85%,-6.5%,16.3%,-0.45%
N#C/C(=N\Nc1ccc(F)cc1)C(=O)C1CC1,9.1%,9.05,5.8%,11.3%,4.3%,11.7%
COc1cccc(C2N=NC3=C(CCCC3)N2O)c1O (configuration not stated),14.4%,11,10.2%,21.4%,25.1%,19.5%
CC1OCC2CC3(O1)OC3C(COCC1OC3COC(C)OC4(C3)OC14)O2 (configuration not stated),-7.05%,-25.3,-3.45%,-44.5%,-3.15%,-14.9%
FC1=C2C3CCC(C3)C2C1(F)F (configuration not stated),12.1%,4.1,20.1%,16.9%,2.7%,17.1%
CCOC(=O)C(=O)O,12.3%,-9.3,-4.85%,-7.8%,-5.05%,-5.7%
CC(C)=C1C2CCC1[C@H](COS(C)(=O)=O)[C@@H]2COS(C)(=O)=O,-6.7%,6.5,4.45%,16.9%,11.1%,-11.2%
CN1c2ccccc2C(=O)NC12CCN(Cc1ccccc1)CC2,-30.2%,-16.3,-12.8%,0.75%,12.3%,-21.2%

Compound,growth inhibition [1],growth inhibition [2] [%],growth inhibition [3],growth inhibition [4],growth inhibition [5],growth inhibition [6]
COc1ccc(C(C)=O)cc1CCCO,-1.55%,5.85,0.4%,30.6%,13%,20.6%
CC1=C(c2cc(C(=O)Nc3ccc(Cl)cc3)nc(=S)[nH]2)Sc2ccccc2N1,-30.9%,-15.2,-46%,-1.45%,-5.65%,-35.4%
NC(=O)SCC(=O)Nc1ccc2ncccc2c1,-18.9%,4.7,-22.8%,-27.2%,-8.15%,2.8%
CC(=O)Nc1ccc(C2CCCC2)cc1Br,-3.05%,-2.15,0%,-39.8%,-12.2%,-4.45%
O=C(CSc1nnc(Cc2ccccc2)o1)Nc1ccc([N+](=O)[O-])cc1,11.2%,15.1,5.65%,10.5%,19%,-7.15%
O=C(O)c1ccccc1/C=N\NC1=NCCN1,-45.1%,-13.4,-11.4%,12.7%,-13.7%,-6.35%
CNC(=S)C(N)CCCC1NC(=S)N(C)C1=O (configuration not stated),7%,6.8,-21.9%,16.7%,8.95%,0.7%
COC(=S)SCSC(=S)OC,-12.2%,-27.3,-2.5%,-14.9%,-6.45%,-27.9%
CSC(=S)c1ccc(NSc2ccccc2[N+](=O)[O-])cc1,7.6%,23.6,46.8%,14%,20.4%,33.8%
O=C(OCc1ccccc1CN1CCOCC1)c1ccc(Cl)cc1,42.1%,68.5,75.7% (active),84% (active),87% (active),74.8% (active)
CCN(CC)C(=O)c1ccccc1,7.75%,8.6,-10.3%,-2.65%,-24.6%,10.3%
O=c1[nH]c2cc3ccccc3cc2c2ccccc12,21.9%,9.6,0.8%,-15.7%,-1.7%,14.2%
CCCCN1C(=O)CC2[C@@H]3CCc4cc(OC)ccc4C3CC[C@]2(C)C1=O (some centres not stated),9.05%,11.6,16.1%,26.6%,13.8%,14.4%
CC(NCc1c(O)ccc2c(-c3ccccc3)cc(=O)oc12)C(=O)O (configuration not stated),-39.4%,-19.1,-32.6%,4.35%,-4.95%,-14.8%
Oc1c(Cl)cc(N=Cc2ccc(N(CCCCl)CCCCl)cc2Cl)cc1Cl,84.6% (active),41,93.7% (active),75.2% (active),54.7%,84% (active)
Clc1ccc2c(c1)[nH]c1c2nc2sccn21,-7.25%,-14.7,-0.3%,1.15%,-12.9%,-10.1%
"COc1ccc(CC2C(=O)OC(C)C(NC(=O)c3c4nc5c(C(=O)NC6C(=O)NC(C(C)C)C(=O)N7CCCC7C(=O)N(C)CC(=O)N(C)C(Cc7ccc(OC)cc7)C(=O)OC6C)ccc(C)c5oc-4c(C)c(=O)c3N)C(=O)NC(C(C)C)C(=O)N3CCCC3C(=O)N(C)CC(=O)N2C)cc1 (configuration not stated) (I: TVP[Sar][NMeY](Me) / II: TVP[Sar][NMeY](Me); ester I:1-I:C, II:1-II:C; linker I:N-II:N via Actinocin(1to9); configuration not given here)",-3%,-3.65,-26.1%,8.5%,-25.8%,-24.7%
CCC(C)NC(=O)C1C2CCC(C2)C1C(=O)NC(C)CC (configuration not stated),10.7%,-2.9,-10.2%,-18.9%,-7.5%,7%
